The results in this text go back to PubChem BioAssay (NCATS).

SMILES strings stand for the structures. Results filed as inconclusive are left out. Activity calls are given as the source filed them. Unless noted, calls come from the whole dose curve; as a rule, active = well fitted curve in either direction with a large enough effect (not every such curve was filed as active); inconclusive = small, poorly fitted or top-dose-only effect, or another doubt; inactive = flat fitted curve, though single readings scatter. A value given as a limit tells only on which side of the number the result lay.

Experiment [1] has as its target Lysosomal acid glucosylceramidase (Homo sapiens) (UniProt P04062). As to the kind of experiment: Glucocerebrosidase-p2 (AID 348; in the data active = potency below about 10 µM; note: potency is the fitted concentration of half-maximal effect). The settings on record: purified GBA, blue fluorogenic substrate, 40 min. The essentials:
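Normal human glucocerebrosidase (0.2 nM) with blue fluorogenic substrate (80 uM final) in citrate/phosphate pH 5.9 with 10mM sodium taurocholate, 0.01% tween-20; 40 min RT, NaOH/glycine stop; fluorescence Ex 365/Em 440; AC50 from a titration from 0.6 nM upwards.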

Experiment [2] is described as follows: AP1 Signaling Pathway (AID 357).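 Note: ME-180 reporter cells stimulated with EGF at its EC50 level; % is set by controls: 0 for no effect and ±100 for the full control effect.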 The settings on record: ME-180 AP-1-bla reporter, EGF-induced, beta-lactamase ratio, 5 h; at 7.69 µM (top of the series) unless noted. The essentials: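 A ratiometric CCF4 readout (405 nm excitation; 460 and 530 nm emission) quantified AP-1-driven beta-lactamase in ME-180 cells after 5 h with compound and EC50 EGF; AC50 values were derived for activators and inhibitors.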

Experiment [3] concerns the target Cytochrome P450 1A2 (Homo sapiens) (UniProt P05177). As to the kind of experiment: p450-cyp1a2 (AID 410; calls by dose curve; note: potency is the fitted concentration of half-maximal effect;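 for activity change, negative = inhibition: -100% = full effect of reference inhibitor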). The settings on record: recombinant CYP1A2, luciferin-ME demethylation, luminescence; series mostly up to 57 µM. The essentials: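 O-Demethylation of luciferin 6' methyl ether by human CYP1A2 is monitored as luciferase luminescence. Substrate sits at Km (100uM); enzyme is 20nM. Values are scaled to 57 uM furafylline as maximal inhibition.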

The nature of experiment [4]: NFAT Signaling Pathway (AID 444).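 Note: carbachol stimulus at about its EC50 of 1 µM final; % is set by controls: 0 for no effect and ±100 for the full control effect.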 The settings on record: Jurkat NFAT-bla M1, carbachol, beta-lactamase ratio, 5 h; at 7.69 µM (top of the series) unless noted. Summed up: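 Jurkat cells with NFAT-driven β-lactamase reporter and co-expressed M1 receptor, stimulated with carbachol (final 1 uM, ~EC50), compound titration, 5 h at 37 °C. CCF4 loaded 1 h at RT; 460/530 nm ratio gave %activity and AC50.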

Experiment [5] in a line: Stat Signaling Pathway (AID 446).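 Note: ME-180 cervical cancer cells given 40 pM IL-6 alongside compound; SIE-controlled beta-lactamase reporter measured as 460/530 nm FRET emission ratio; % is set by controls: 0 for no effect and ±100 for the full control effect.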 The settings on record: ME-180 (cervical carcinoma) SIE beta-lactamase reporter, IL-6 stimulated, 5 h; at 7.69 µM (top of the series) unless noted. The essentials:
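Emission at 460 and 530 nm (excitation 405 nm) reports SIE-controlled beta-lactamase in ME-180 cells. Cells received compound with 40 pM IL-6 for 5 hrs at 37 C; data scaled between 300 pM IL-6 and 125 nM JAK-inhibitor controls.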

In experiment [6] the target is Mitogen-activated protein kinase 10 (Mus musculus) (UniProt Q61831). Description: JNK3 AlphaScreen Assay (AID 530).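 Note: kinase came from lysate of stimulated human HepG2 cells; signal reports phosphorylation of biotinylated GST-cJun 1-79 at Ser73 with 10 µM ATP; % is set by controls: 0 for no effect and ±100 for the full control effect.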 The settings on record: JNK3 lysate, c-Jun phosphorylation; series mostly up to 57.1 µM. The essentials: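 Activity was read by AlphaScreen after JNK3-containing HepG2 lysate (cytokine pre-activated) phosphorylated biotinylated GST-cJun with 10 uM ATP at room temperature. Phospho-Ser73 cJun antibody with Protein-A acceptor beads provided detection.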
For orientation: Bead proximity is the source of the signal in Alpha formats.

The target of experiment [7] is 3',5'-cyclic-AMP phosphodiesterase 4B (Homo sapiens) (UniProt Q07343). As to the kind of experiment: qHTS Assay for Inhibitors of PDE-IV (AID 607; active = well fitted activation curve with a large enough effect in the main read-out, with a control signal flat, not every such curve was filed as active; note: % of control where 0% means no effect). The settings on record: HEK293 ACTOne CNG channel cells, membrane potential fluorescence; series mostly up to 22.9 µM. Summed up:
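The readout is membrane depolarisation from a cAMP-sensing CNG channel, detected with a potential dye at ex 535/em 590. Cells were HEK293-derived (endogenous PDE-IV) at 1000 cells/well, titrated up to 22.9 uM final.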

Experiment [8] can be described thus: qHTS Assay for Lipid Storage Modulators (AID 1519; calls by dose curve). The settings on record: Drosophila S3 cells, BODIPY lipid droplet/cell ratio, laser cytometry, cells loaded with oleic acid; for activity change, negative = inhibition: at 57.5 µM (top of the series). Summed up:
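Cells seeded at 5,000 per well were treated with compounds over a concentration series and loaded with oleic acid (400 uM, as added). Lipid droplet fluorescence (488 nm excitation, 500-530 nm channel) was read by laser-scanning cytometry and normalized to 20 uM Triacsin C.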
(In general: Quantitative high-throughput screening tests each substance at several concentrations.)

A short description of experiment [9]: Primary qHTS for small molecule stabilizers of the endoplasmic reticulum resident proteome: Secreted ER Calcium Modulated Protein (SERCaMP) assay (AID 1508630; active = well fitted curve in the direction sought with a large enough effect; an effect the other way counts as inactive or inconclusive; note: % is set by controls: 0 for no effect and ±100 for the full control effect). The settings on record: SH-SY5Y GLuc-SERCaMP (Gaussia luciferase released on ER calcium loss) secretion, thapsigargin, luminescence; series mostly up to 38.4 µM. Summed up: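 The SH-SY5Y reporter protocol was run at 3 concentrations up to 38.3 uM (primary) or 11 concentrations (follow-up): 16 h compound, 100 nM thapsigargin for 4 h, then extracellular luciferase luminescence.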

Experiment [10] addresses Glucocorticoid receptor (Homo sapiens) (UniProt P04150). As to the kind of experiment: GR-EFC Redistribution (AID 451; calls by dose curve; note: potency is the fitted concentration of half-maximal effect). The settings on record: CHO-K1 GR-EFC translocation, beta-gal luminescence, 2 h. Summed up:
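CHO-K1 cells expressing nuclear EA and GR-ED fragments of b-gal; compounds titrated up to 46 uM final, 2 h at 37 C. GR nuclear translocation read as complemented b-gal luminescence after 1 h RT detection.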

Experiment [11] concerns the target Cytochrome P450 3A4 (Homo sapiens) (UniProt P08684). As to the kind of experiment: qHTS Assay for Activators of Cytochrome P450 3A4 (AID 885; active = well fitted curve in the direction sought with a large enough effect; an effect the other way counts as inactive or inconclusive; note: nearly all actives have a fitted effect of over 65% in size). The settings on record: recombinant CYP3A4, Luciferin-PPXE luminescence, 60 min; series mostly up to 57.1 µM. Summed up:
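Activators are scored by enhanced luminescence from CYP3A4 conversion of luciferin-PPXE (25uM, equal to KM) to luciferin, after 60 min at RT with an NADPH-regenerating system.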

Experiment [12] has the same target. As to the kind of experiment: qHTS Assay for Inhibitors and Substrates of Cytochrome P450 3A4 (AID 884; active = well fitted curve in the direction sought with a large enough effect; an effect the other way counts as inactive or inconclusive; note: potency is the fitted concentration of half-maximal effect; nearly all actives have a fitted effect of over 50% in size). The settings on record: recombinant CYP3A4, Luciferin-PPXE luminescence; series mostly up to 57.1 µM. The essentials: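 Luminescent readout of luciferin produced by CYP3A4 (20 nM) dealkylation of Luciferin-PPXE, 25 uM (its KM). NADPH-driven reaction ran 60 min at RT after 10 min compound preincubation; data scaled to 57 uM ketoconazole as 100% inhibition.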

The target in experiment [13] is Cytochrome P450 2D6 (Homo sapiens) (UniProt P10635). As to the kind of experiment: qHTS Assay for Inhibitors and Substrates of Cytochrome P450 2D6 (AID 891; active = well fitted curve in the direction sought with a large enough effect; an effect the other way counts as inactive or inconclusive; note: potency is the fitted concentration of half-maximal effect; nearly all actives have a fitted effect of over 60% in size). The settings on record: recombinant CYP2D6, luciferin-ME EGE luminescence; series mostly up to 57.1 µM. The essentials:
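Luminescent read-out of luciferin formed by 5 nM human CYP2D6 demethylating 30 uM Luciferin-ME EGE (Km level) over 60 min at room temperature after NADPH regeneration addition. Data normalized to full inhibition by 1.43 uM quinidine.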

Where [14] appears, read: measured here: cell count channel max response.
Setting [15] is: measured here: lipid channel max response.

Sequence of Cytochrome P450 1A2 (Homo sapiens) (P05177 whole entry, looked up): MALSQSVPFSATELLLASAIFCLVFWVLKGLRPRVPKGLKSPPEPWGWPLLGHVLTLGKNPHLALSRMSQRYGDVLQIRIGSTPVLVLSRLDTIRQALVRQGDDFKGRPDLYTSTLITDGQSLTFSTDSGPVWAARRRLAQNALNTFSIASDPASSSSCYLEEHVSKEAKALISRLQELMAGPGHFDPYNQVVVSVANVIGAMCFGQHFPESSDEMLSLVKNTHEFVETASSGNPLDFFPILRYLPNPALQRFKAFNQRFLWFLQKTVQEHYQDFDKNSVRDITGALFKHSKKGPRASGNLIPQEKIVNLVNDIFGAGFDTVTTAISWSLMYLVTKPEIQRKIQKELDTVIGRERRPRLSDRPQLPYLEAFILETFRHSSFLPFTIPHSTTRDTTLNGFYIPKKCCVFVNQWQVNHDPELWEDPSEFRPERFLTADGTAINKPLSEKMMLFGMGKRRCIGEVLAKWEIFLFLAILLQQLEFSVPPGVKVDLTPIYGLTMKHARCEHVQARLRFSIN
Sequence of Cytochrome P450 3A4 (Homo sapiens) (P08684 whole entry, looked up): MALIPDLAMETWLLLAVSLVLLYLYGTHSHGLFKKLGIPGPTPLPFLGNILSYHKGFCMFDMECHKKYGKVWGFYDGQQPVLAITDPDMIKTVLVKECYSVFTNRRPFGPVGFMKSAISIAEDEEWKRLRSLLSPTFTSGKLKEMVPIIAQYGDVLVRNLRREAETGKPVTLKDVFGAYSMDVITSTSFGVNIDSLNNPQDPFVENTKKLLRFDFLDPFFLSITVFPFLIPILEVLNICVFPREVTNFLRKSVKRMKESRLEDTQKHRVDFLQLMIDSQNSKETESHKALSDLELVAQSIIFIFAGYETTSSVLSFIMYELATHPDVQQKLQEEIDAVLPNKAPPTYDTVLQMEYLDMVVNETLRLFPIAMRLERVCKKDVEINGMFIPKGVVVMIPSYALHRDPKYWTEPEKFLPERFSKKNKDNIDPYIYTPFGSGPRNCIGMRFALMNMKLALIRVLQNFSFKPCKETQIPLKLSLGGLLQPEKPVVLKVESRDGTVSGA
Sequence of Lysosomal acid glucosylceramidase (Homo sapiens) (P04062 whole entry, looked up): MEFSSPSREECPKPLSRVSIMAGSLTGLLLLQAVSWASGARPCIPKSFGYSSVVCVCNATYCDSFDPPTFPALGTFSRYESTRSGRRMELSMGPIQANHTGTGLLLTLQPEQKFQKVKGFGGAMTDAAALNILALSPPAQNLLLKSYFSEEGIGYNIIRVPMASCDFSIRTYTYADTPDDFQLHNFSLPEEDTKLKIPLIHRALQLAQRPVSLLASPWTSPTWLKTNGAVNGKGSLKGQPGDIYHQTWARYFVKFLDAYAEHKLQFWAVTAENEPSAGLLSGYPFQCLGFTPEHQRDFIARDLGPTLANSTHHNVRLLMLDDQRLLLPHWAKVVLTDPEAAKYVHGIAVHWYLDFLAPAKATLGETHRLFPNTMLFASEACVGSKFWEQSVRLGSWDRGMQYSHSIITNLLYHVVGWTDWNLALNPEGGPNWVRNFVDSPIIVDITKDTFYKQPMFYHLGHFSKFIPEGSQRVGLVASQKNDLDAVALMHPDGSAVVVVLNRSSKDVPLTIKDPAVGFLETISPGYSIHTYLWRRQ
Sequence of Glucocorticoid receptor (Homo sapiens) (P04150 whole entry, looked up, the tested form may be a part): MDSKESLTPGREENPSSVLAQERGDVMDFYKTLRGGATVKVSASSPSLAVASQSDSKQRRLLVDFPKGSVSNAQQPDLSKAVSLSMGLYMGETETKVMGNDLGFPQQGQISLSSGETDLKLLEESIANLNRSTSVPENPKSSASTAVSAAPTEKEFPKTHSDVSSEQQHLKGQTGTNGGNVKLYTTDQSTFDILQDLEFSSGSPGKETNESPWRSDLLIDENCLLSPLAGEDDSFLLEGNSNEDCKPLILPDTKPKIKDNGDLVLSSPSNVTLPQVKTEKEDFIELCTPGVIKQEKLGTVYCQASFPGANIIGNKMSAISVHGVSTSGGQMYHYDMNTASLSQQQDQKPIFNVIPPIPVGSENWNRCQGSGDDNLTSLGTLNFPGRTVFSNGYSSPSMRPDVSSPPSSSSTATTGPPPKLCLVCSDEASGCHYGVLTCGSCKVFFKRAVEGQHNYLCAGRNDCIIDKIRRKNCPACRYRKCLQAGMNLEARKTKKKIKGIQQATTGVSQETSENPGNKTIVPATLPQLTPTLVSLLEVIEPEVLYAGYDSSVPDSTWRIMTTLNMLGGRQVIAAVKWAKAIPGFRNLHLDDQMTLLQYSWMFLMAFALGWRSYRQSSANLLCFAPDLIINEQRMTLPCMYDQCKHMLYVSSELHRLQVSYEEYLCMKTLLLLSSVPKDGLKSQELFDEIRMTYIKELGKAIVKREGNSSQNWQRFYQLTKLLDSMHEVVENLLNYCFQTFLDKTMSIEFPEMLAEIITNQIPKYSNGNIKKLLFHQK
Sequence of 3',5'-cyclic-AMP phosphodiesterase 4B (Homo sapiens) (Q07343 whole entry, looked up): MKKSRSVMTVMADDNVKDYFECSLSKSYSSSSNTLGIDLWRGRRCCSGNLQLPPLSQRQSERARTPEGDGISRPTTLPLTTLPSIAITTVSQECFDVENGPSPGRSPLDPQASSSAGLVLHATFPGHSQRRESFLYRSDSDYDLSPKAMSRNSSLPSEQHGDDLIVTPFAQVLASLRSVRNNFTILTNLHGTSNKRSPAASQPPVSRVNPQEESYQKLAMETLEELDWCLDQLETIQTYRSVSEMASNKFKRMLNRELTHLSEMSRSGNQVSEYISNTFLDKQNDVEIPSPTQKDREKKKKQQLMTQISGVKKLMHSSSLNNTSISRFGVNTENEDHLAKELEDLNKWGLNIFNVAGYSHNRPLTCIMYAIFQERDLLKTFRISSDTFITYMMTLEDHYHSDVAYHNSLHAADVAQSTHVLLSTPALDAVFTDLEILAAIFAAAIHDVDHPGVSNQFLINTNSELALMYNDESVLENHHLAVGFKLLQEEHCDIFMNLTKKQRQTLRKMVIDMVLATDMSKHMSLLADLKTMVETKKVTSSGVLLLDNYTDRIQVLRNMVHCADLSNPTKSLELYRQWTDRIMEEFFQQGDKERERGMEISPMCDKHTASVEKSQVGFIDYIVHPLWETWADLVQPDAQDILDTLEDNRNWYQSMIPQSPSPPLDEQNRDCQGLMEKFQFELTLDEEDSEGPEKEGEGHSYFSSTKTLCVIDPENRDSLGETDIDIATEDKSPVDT
Sequence of Cytochrome P450 2D6 (Homo sapiens) (P10635 whole entry, looked up): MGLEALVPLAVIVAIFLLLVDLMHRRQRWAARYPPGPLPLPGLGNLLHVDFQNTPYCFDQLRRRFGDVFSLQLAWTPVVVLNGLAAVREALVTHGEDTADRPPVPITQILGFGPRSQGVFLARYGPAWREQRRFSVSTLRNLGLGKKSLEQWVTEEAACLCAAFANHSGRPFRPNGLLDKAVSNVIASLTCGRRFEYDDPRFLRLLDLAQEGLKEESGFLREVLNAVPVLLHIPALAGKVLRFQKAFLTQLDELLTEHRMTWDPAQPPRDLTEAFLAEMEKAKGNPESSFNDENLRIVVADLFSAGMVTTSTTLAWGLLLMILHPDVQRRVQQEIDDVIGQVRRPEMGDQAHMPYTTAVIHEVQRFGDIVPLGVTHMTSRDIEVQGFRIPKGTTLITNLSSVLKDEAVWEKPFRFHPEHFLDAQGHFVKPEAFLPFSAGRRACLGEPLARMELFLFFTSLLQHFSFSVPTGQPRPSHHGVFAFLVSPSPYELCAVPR

Take `O=C(Nc1cccc(F)c1)N1CCC2(CC1)CCN(C(=O)c1cnccn1)CC2`: the Potency in experiment [1] was > 11.4 µM (inactive). For the same compound, the activity change, negative = inhibition in [2] is -10.4% (inactive); in experiment [4], 20.5% (inactive); in [8], 3.08% (inactive). In addition, the Potency result in experiment [3], in experiment [7] and in experiment [9] was “inactive” throughout. Also, the activity, negative = inhibition in experiment [5] is -10.8% (inactive). In addition, in experiment [6], the outcome was inactive. Also, the max response in experiment [8] (setting [14]) stood at 11.7%; in [8] (setting [15]) it was 15.9%.

As for `CS(=O)(=O)N1CCC2(CC1)CN(c1ccncc1)C2`, the Potency in experiment [1] was > 11.4 µM (inactive). Besides, the activity change, negative = inhibition was -2.13% (inactive) in experiment [2], -17.7% (inactive) in experiment [4] and 4.12% (inactive) in [8]. Also, the Potency result in experiment [3], in experiment [7] and in experiment [9] was “inactive” in each case. For the same compound, the activity, negative = inhibition in experiment [5] is -0.0709% (inactive). Also, the result in [6] was inactive. Also, the max response in [8] (setting [14]) was -19.4%; in experiment [8] (setting [15]) it was -21.8%.

`O=C(c1cnccn1)N1CCC[C@@]2(CCN(c3ccncc3)C2)C1`: the Potency in experiment [1] was > 11.4 µM (inactive); in [10], > 46 µM (inactive). The activity change, negative = inhibition in experiment [2] is -3.24% (inactive); in [4] it was 1.53% (inactive); in experiment [8], 3.16% (inactive). The Potency result in experiment [3], in [7], in [11] and in experiment [9] was “inactive” in each case. For the same compound, in experiment [5], the activity, negative = inhibition is 5.94% (inactive). Further, the max response in [8] (setting [14]) is 6.74%; in [8] (setting [15]), 12.1%.

With `c1ccc(-c2ccc(N3CC4(CCNCC4)C3)cc2)cc1`, the Potency in [1] was > 11.4 µM (inactive); in experiment [3], 15.8 µM (active); in experiment [10] it was > 46 µM (inactive). The activity change, negative = inhibition in [2] was 5.34% (inactive); in experiment [4], 4.74% (inactive); in experiment [8] it was -2.41% (inactive). Also, in experiment [5], the activity, negative = inhibition is 4.95% (inactive). Moreover, the Potency result in experiment [7], in [11] and in experiment [9] was “inactive” throughout. Further, the max response in [8] (setting [14]) is -25%; in [8] (setting [15]), -25.6%.

With `O=C(c1cnccn1)N1CCC[C@@]2(CCN(Cc3cc(C(F)(F)F)cc(C(F)(F)F)c3)C2)C1`, the Potency in experiment [1] is > 11.4 µM (inactive); in experiment [12], 7.94 µM (active); in [13], 3.16 µM (active). The activity change, negative = inhibition is -16.9% (inactive) in experiment [2], 16.8% (inactive) in experiment [4] and 4.01% (inactive) in [8]. Besides, the Potency result in [3], in experiment [7], in experiment [11] and in [9] was “inactive” throughout. Besides, in experiment [5], the activity, negative = inhibition is 2.8% (inactive). Moreover, the result in [6] was inactive. The max response in experiment [8] (setting [14]) is 14.7%; in [8] (setting [15]), 20.7%.

`FC(F)(F)c1cc(CN2CCCC3(CCNCC3)C2)cc(C(F)(F)F)c1`: the Potency in [1] is > 11.4 µM (inactive); in experiment [10] it was > 46 µM (inactive). Besides, the activity change, negative = inhibition in experiment [2] was 2.64% (inactive); in [4] it was -4.7% (inactive); in [8] it was 0.357% (inactive). In addition, the Potency entry in experiment [3], in experiment [11] and in experiment [9] was “inactive” in each case. Besides, the activity, negative = inhibition in experiment [5] was 1.59% (inactive). In experiment [6], the call was inactive. For the same compound, the max response was -0.613% in [8] (setting [14]) and 2.14% in experiment [8] (setting [15]).
